From PubChem BioAssay (NCATS)
Results filed as inconclusive are left out. Where a call stands in place of a potency, no number is given. A number with no mark means an inactive call. The source made the active and inactive calls. Calls follow the shape of the dose curve; as a rule, active = well fitted cell-killing curve with a large enough effect; inconclusive = small, poorly fitted or top-dose-only effect, or effect the other way; inactive = flat fitted curve, though single readings scatter.

Tests used:
Experiment in all cases: Primary qHTS to identify gynecologic anti-cancer compounds using libraries of approved drugs and bioactive compounds (AID 1345084); also: nearly all actives have a fitted effect of over 55% in size
Details in all cases: Gynecologic cancer cell panel viability, ATPlite luminescence, 48 h; series mostly up to 57.5 µM
PA-1 = system: PA-1
How it was run: (§1)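 Cells, 1,000 per well, plated 16 h, then exposed 48 h at 37 C to compounds. Viability by ATPlite luminescence after 15 min at room temperature.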

SKOV3 = system: SKOV3
How it was run: as §1

Tov-21-G = system: Tov-21-G
How it was run: as §1

Tov112D = system: Tov112D
How it was run: as §1
Potency is read from the fitted curve at half-maximal effect.

Row | SMILES | Potency (PA-1) | Potency (SKOV3) | Potency (Tov-21-G) | Potency (Tov112D) | activity change, negative = cytotoxicity (PA-1) | activity change, negative = cytotoxicity (SKOV3) | activity change, negative = cytotoxicity (Tov-21-G) | activity change, negative = cytotoxicity (Tov112D)
1 | CCC(C)CNCC(=O)N1CCC2SC=CC2C1COc1cccc(C)c1 (stereo not drawn) | inactive | inactive | inactive | inactive | – | – | – | –
2 | C=CC1(C)CC(O)C(C(=C)C(=O)OC)C(O)C1C(=C)CO (stereo not drawn) | inactive | inactive | inactive | inactive | – | – | – | –
3 | CCC(C)/C=C(C)/C=C/C1=CC2=CC(=O)C3(C)OC(C)(O)C(C(=O)OC)C3C2=CO1 (stereo not drawn) | inactive | inactive | inactive | inactive | – | – | – | –
4 | CC(C)(C)OC(=O)c1ncn2c1C(C)(C)Nc1ccccc1-2 | inactive | inactive | inactive | inactive | – | – | – | –
5 | O=[N+]([O-])c1cn2c(n1)OC[C@@H](OCc1ccc(-c3ccc(OC(F)(F)F)cc3)nc1)C2 | inactive | inactive | inactive | inactive | – | – | – | –
6 | O=C(N[C@H]1CCN(C(=O)c2cc(C(F)(F)F)cc(C(F)(F)F)c2)[C@H](Cc2ccc(Cl)cc2)C1)c1ccnc2ccccc12 | inactive | inactive | inactive | inactive | – | – | – | –
7 | C/C=C(\C)C(=O)OC1C(C)C2(O)C(C=C(CO)CC3(O)C(=O)C(C)=CC32)C2C(C)(C)C12OC(C)=O (stereo not drawn) | inactive | inactive | inactive | inactive | – | – | – | –
8 | O=C(Nc1ccccc1C(=O)NC1CCCCNC1=O)c1cc2ccccc2s1 (stereo not drawn) | inactive | inactive | inactive | inactive | – | – | – | –
9 | CCOC(=O)C1=Cc2ccc(C(F)(F)C(F)(F)F)cc2N=C(N)C1 | inactive | inactive | inactive | inactive | – | – | – | –
10 | COc1ccncc1C(=O)NC(=O)Nc1ccc(-c2ccccc2)c(C(F)(F)F)c1 | inactive | inactive | inactive | inactive | – | – | – | –
11 | CCOC(=O)c1cnc2ccc(-c3cncc(NS(=O)(=O)c4ccccc4)c3)cn12 | 1.78 µM (active) | 31.6 µM (active) | 4.47 µM (active) | 1.41 µM (active) | – | – | – | –
12 | Nc1nc2c(ncn2C2OC3COP(=O)(O)OC3C2O)c(=O)[nH]1 (stereo not drawn) | inactive | inactive | inactive | inactive | – | – | – | –
13 | O=C(NCCN1CCC(n2c(=O)[nH]c3ccccc32)CC1)c1ccc2ccccc2c1 | inactive | inactive | inactive | inactive | – | – | – | –
14 | N#Cc1ccc(COC[C@H]2O[C@@H](n3c(NCc4ccc(Cl)c(Cl)c4)nc4c(N)ncnc43)[C@H](O)[C@@H]2O)cc1 | inactive | inactive | inactive | inactive | – | – | – | –
15 | CC(C)c1cccc(C(C)C)c1NC(=O)Nc1ccc(Sc2ccc([N+](=O)[O-])cc2)cc1 | inactive | inactive | inactive | inactive | – | – | – | –
16 | O=C(NCCCc1ccccc1)C1CCC(CNS(=O)(=O)c2cccc3nsnc23)CC1 (stereo not drawn) | inactive | inactive | inactive | inactive | – | – | – | –
17 | O=S1(=O)CCN(Cc2cc(NCC3CCOCC3)c3[nH]c(-c4ccccc4)cc3c2)CC1 | inactive | inactive | inactive | inactive | – | – | – | –
18 | O=C(NCc1ccccc1)c1ccc2c(=O)n(-c3cccc(C(F)(F)F)c3)c(=S)[nH]c2c1 | inactive | inactive | inactive | inactive | – | – | – | –
19 | C=C1/C(=C/C=C2\CCC[C@]3(C)[C@@H]([C@H](C)/C=C/[C@@H](C)C(C)C)CC[C@@H]23)C[C@@H](O)C[C@@H]1O | inactive | inactive | inactive | inactive | – | – | – | –

Row | SMILES | Potency (PA-1) | Potency (SKOV3) | Potency (Tov-21-G) | Potency (Tov112D) | activity change, negative = cytotoxicity (PA-1) | activity change, negative = cytotoxicity (SKOV3) | activity change, negative = cytotoxicity (Tov-21-G) | activity change, negative = cytotoxicity (Tov112D)
20 | COc1ccc(NC(=O)C2C[C@H](C)CC[C@H]2C(C)C)cc1 (stereo partly drawn) | inactive | inactive | inactive | inactive | – | – | – | –
21 | CC(C)(C)NC(=O)[C@H]1CC[C@H]2[C@@H]3CC[C@H]4NC(=O)CC[C@]4(C)[C@H]3CC[C@]12C | inactive | inactive | inactive | inactive | – | – | – | –
22 | CCC/C=C/c1cc2c(C=O)c(O)c(CC=C(C)C)cc2o1 | inactive | inactive | inactive | inactive | – | – | – | –
23 | Cn1ccc(NC(=O)c2cc(Oc3ccc(C(=O)N4CCC4)c(F)c3)c3c(c2)OC(C)(C)C3)n1 | inactive | inactive | inactive | inactive | – | – | – | –
24 | C=C1CC[C@@H](O)[C@]2(C)C[C@H]3OC(=O)C(=C)[C@H]3CC12 (stereo partly drawn) | inactive | inactive | inactive | inactive | – | – | – | –
25 | CC(C)OC(=O)N1CCC(Oc2ncnc3c2cnn3-c2ccc(S(C)(=O)=O)cc2F)CC1 | inactive | inactive | inactive | inactive | – | – | – | –
26 | Cc1cc(NC(=O)NCCN2CCC(O)(Cc3ccccc3)CC2)c2ccccc2n1 | inactive | inactive | inactive | inactive | – | – | – | –
27 | O=C(c1ccccn1)N(Cc1cccs1)C1(C(=O)NC2CCCCC2)CCCCC1 | inactive | inactive | inactive | inactive | – | – | – | –
28 | COC1C=C(C)C(O)(CO)C2(C)CCCC(C)(C)C12 (stereo not drawn) | inactive | inactive | inactive | inactive | – | – | – | –
29 | CCNC(=O)N1CCCN(c2ccc(C(=O)NCCc3ccc(Cl)cc3Cl)cc2NC(=O)c2cccc(Cl)c2)CC1 | inactive | 1 µM (active) | inactive | inactive | – | – | – | –
30 | NS(=O)(=O)c1ccc(N2N=C(c3ccccc3)CC2c2ccccc2)cc1 (stereo not drawn) | inactive | inactive | inactive | inactive | – | – | – | –
31 | CC(C)=CCC[C@](C)(O[C@@H]1O[C@H](CO[C@@H]2OC[C@@H](O)[C@H](O)[C@H]2O)[C@@H](O)[C@H](O)[C@H]1O)[C@H]1CC[C@]2(C)[C@@H]1[C@H](O)C[C@@H]1[C@@]3(C)CC[C@H](O[C@@H]4O[C@H](CO)[C@@H](O)[C@H](O)[C@H]4O)C(C)(C)[C@@H]3CC[C@]12C | inactive | inactive | inactive | inactive | – | – | – | –
32 | COC1CC(=O)C23C(=O)NC(CC(C)C)C2C(C)C(C)=CC3/C=C(\C)CCCC1O (stereo not drawn) | inactive | inactive | inactive | inactive | – | – | – | –
33 | C/C=C(\C)C(=O)OC1C(C)C2(O)C(C=C(CO)CC3(O)C(=O)C(C)=CC32)C2C(C)(C)C12OC(=O)C(C)C (stereo not drawn) | inactive | inactive | inactive | inactive | – | – | – | –
34 | COc1cc(C(C)=O)c(OC)c2c1OC(C)(C)C=C2 | inactive | inactive | inactive | inactive | – | – | – | –
35 | Cn1cc(-c2ccc(F)c(C(F)(F)F)c2)nc1C1CCN(c2ncnc3[nH]ncc23)CC1 | inactive | inactive | inactive | inactive | – | – | – | –
36 | CCC/C=C/C(=O)O[C@H]1CC(C)(C)CC2[C@@]13[C@H](O)C[C@]1(C)[C@@]2(CCC2[C@@]4(C)CC[C@H](O[C@@H]5O[C@H](C(=O)O)[C@@H](O)[C@H](O[C@@H]6O[C@H](CO)[C@H](O)[C@H](O)[C@H]6O[C@@H]6O[C@@H](C)[C@H](O)[C@@H](O)[C@H]6O[C@@H]6OC[C@](O)(CO)[C@H]6O)[C@H]5O[C@@H]5O[C@H](CO)[C@H](O)[C@H](O)[C@H]5O)C(C)(C)C4CC[C@]21C)O[C@H]3O (stereo partly drawn) | – | – | – | – | -0.263% [at 6.55 µM] | -3.55% [at 6.55 µM] | -24.3% [at 6.55 µM] | 7.77% [at 6.55 µM]
37 | COc1ccc(CCN(C)CCCOc2nsc(-c3ccccc3)n2)cc1OC | inactive | inactive | inactive | inactive | – | – | – | –
38 | CC1CCC(=O)CC(SCC(O)C(=O)O)CCC(=O)O1 (stereo not drawn) | inactive | inactive | inactive | inactive | – | – | – | –

Row | SMILES | Potency (PA-1) | Potency (SKOV3) | Potency (Tov-21-G) | Potency (Tov112D) | activity change, negative = cytotoxicity (PA-1) | activity change, negative = cytotoxicity (SKOV3) | activity change, negative = cytotoxicity (Tov-21-G) | activity change, negative = cytotoxicity (Tov112D)
39 | Cc1cn(CCN2CCN(c3ccccc3-c3cc(C#N)cc(C(=O)NCCCN4CCCC4)c3)CC2)c2ccccc12 | inactive | inactive | inactive | inactive | – | – | – | –
40 | CC(C)[C@@H](c1ccc(C(F)(F)F)cc1CN(Cc1cc(C(F)(F)F)cc(C(F)(F)F)c1)c1nnn(C)n1)N1CCC(C(=O)O)CC1 | inactive | inactive | inactive | inactive | – | – | – | –
41 | CC(C)(CO)c1cc2cc(NC(=O)C3(c4ccc5c(c4)OC(F)(F)O5)CC3)c(F)cc2n1CC(O)CO (stereo not drawn) | inactive | inactive | inactive | inactive | – | – | – | –
42 | CC(=O)O[C@@H]1C[C@@]23C[C@@]24CC[C@H](O[C@@H]2OC[C@H](O)[C@H](O)[C@H]2O)C(C)(C)[C@@H]4CC[C@H]3[C@]2(C)[C@@H](O)C34O[C@H](C[C@@H](C)[C@@H]3[C@@]12C)[C@@H](C(C)(C)O)O4 | inactive | inactive | inactive | inactive | – | – | – | –
43 | CC1(CO)CC2C(O)C3=C(CC(C)(O)C2C1)C(=O)OC3 (stereo not drawn) | inactive | inactive | inactive | inactive | – | – | – | –
44 | Cc1cc2sc(NC(=O)Cc3ccccc3)nc2cc1Cl | inactive | inactive | inactive | inactive | – | – | – | –
45 | CCCN1CCC=C(c2cc(-c3ccc(C)cc3)no2)C1 | inactive | inactive | inactive | inactive | – | – | – | –
46 | Cc1cc(C(=O)Cn2cc(C#N)ccc2=O)c(C)n1Cc1ccccc1 | inactive | inactive | inactive | inactive | – | – | – | –
47 | CC(C)(Cc1ccccc1)NCC(O)c1ccc(O)c(NS(C)(=O)=O)c1 (stereo not drawn) | inactive | inactive | inactive | inactive | – | – | – | –
48 | COc1c(F)cccc1C(=O)N1C[C@@H](C)CC[C@H]1CNc1ccc(Br)cn1 | inactive | inactive | inactive | inactive | – | – | – | –
49 | O=C(Nc1ccc(Cl)cc1)c1ccccc1NCc1ccncc1 | inactive | inactive | inactive | inactive | – | – | – | –
50 | CCCc1cc2c(N3CCN(C4=NCC(C)(C)S4)CC3)ncnc2s1 | inactive | 25.1 µM (active) | inactive | inactive | – | – | – | –
51 | COCCCNC(=O)c1ccc(Cn2c(=O)c3ccccc3n(Cc3ccc(C(C)C)cc3)c2=O)cc1 | inactive | inactive | inactive | inactive | – | – | – | –
52 | COc1cc(C(=O)NCC2(N(C)C)CCCC2)cc(OC)c1OCc1ccccc1 | inactive | inactive | inactive | inactive | – | – | – | –
53 | CNCCCC1(c2ccccc2)OC(C)(C)c2ccccc21 (stereo not drawn) | inactive | inactive | inactive | inactive | – | – | – | –
54 | COc1ccc([C@H]2OC[C@H]3O[C@@H](O[C@H]4[C@@H]2NC[C@@H]4O)[C@H](O)[C@H]3O)cc1 | 5.01 µM (active) | 3.98 µM (active) | 2.82 µM (active) | 5.62 µM (active) | – | – | – | –
55 | O=c1[nH]c2ccccc2n1CCN1CCN(c2cccc(C(F)(F)F)c2)CC1 | inactive | inactive | inactive | inactive | – | – | – | –
56 | CCC(=O)N1CCOc2c(cc(-c3ccc(OC)c(OC)c3)cc2OC[C@H]2CCCN(C)C2)C1 | inactive | inactive | inactive | inactive | – | – | – | –
57 | Fc1ccc(N2CCN(CCC3OCCc4ccccc43)CC2)cc1 (stereo not drawn) | inactive | inactive | inactive | inactive | – | – | – | –
